Data as given in the supplement of paper PMC10849652.
Targets with a hit are over-represented here; the source holds about 7,900 in all. About 0.6% of all pairs of compound and target were hits. A number with no mark means an inactive call.

Assays:
Test in all cases: log2 fold change, soluble protein after heating vs DMSO (PISA); higher = thermal stabilisation; K562 cells, 10 uM, 30 min; active = over 0.2 and 3.5 SD of the protein, either way, in both replicates (recomputed)
bafetinib = compound: Cc1ccc(NC(=O)c2ccc(CN3CC[C@H](N(C)C)C3)c(C(F)(F)F)c2)cc1Nc1nccc(-c2cncnc2)n1 [bafetinib]
In short: (§1)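 Aliquots of K562 cells (2×10^6 cells/mL) treated with 10 μM compound for 30 min were heated for 3 min over 48°C-58°C. After pooling and extraction in PBS with 0.5% NP-40 at 4°C, soluble protein from a 21,000xg, 90 min spin was quantified by TMTpro 16plex LC-MS/MS with channel sums equalised. Thermal stability is expressed against control samples, from duplicates, as a log2 fold change.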

[1] = compound: Cc1cccc(CC(=O)N2CCc3c2ccc(-c2cn(C)c4ncnc(N)c24)c3F)n1
In short: as §1

nilotinib = compound: Cc1cn(-c2cc(NC(=O)c3ccc(C)c(Nc4nccc(-c5cccnc5)n4)c3)cc(C(F)(F)F)c2)cn1 [nilotinib]
In short: as §1

[2] = compound: Cc1nc(Nc2n[nH]c3c2CN(C(=O)N[C@H](CN(C)C)c2ccccc2)C3(C)C)c2sccc2n1
In short: as §1

dasatinib = compound: Cc1nc(Nc2ncc(C(=O)Nc3c(C)cccc3Cl)s2)cc(N2CCN(CCO)CC2)n1 [dasatinib]
In short: as §1

[3] = compound: Cc1ncc(-c2ccnc(Nc3ccc(S(C)(=O)=O)cc3)n2)n1C(C)C
In short: as §1

[4] = compound: Cn1cc(-c2ccc3c(c2)CCN3C(=O)Cc2cccc(C(F)(F)F)c2)c2c(N)ncnc21
In short: as §1

[5] = compound: Cn1cc(-c2ccc3nnc(C(F)(F)c4ccc5ncccc5c4)n3n2)cn1
In short: as §1

tipifarnib = compound: Cn1cncc1[C@@](N)(c1ccc(Cl)cc1)c1ccc2c(c1)c(-c1cccc(Cl)c1)cc(=O)n2C [tipifarnib]
In short: as §1

mubritinib = compound: FC(F)(F)c1ccc(/C=C/c2nc(COc3ccc(CCCCn4ccnn4)cc3)co2)cc1 [mubritinib]
In short: as §1

UniProt Q9H269, sequence (Q9H269 whole entry, looked up): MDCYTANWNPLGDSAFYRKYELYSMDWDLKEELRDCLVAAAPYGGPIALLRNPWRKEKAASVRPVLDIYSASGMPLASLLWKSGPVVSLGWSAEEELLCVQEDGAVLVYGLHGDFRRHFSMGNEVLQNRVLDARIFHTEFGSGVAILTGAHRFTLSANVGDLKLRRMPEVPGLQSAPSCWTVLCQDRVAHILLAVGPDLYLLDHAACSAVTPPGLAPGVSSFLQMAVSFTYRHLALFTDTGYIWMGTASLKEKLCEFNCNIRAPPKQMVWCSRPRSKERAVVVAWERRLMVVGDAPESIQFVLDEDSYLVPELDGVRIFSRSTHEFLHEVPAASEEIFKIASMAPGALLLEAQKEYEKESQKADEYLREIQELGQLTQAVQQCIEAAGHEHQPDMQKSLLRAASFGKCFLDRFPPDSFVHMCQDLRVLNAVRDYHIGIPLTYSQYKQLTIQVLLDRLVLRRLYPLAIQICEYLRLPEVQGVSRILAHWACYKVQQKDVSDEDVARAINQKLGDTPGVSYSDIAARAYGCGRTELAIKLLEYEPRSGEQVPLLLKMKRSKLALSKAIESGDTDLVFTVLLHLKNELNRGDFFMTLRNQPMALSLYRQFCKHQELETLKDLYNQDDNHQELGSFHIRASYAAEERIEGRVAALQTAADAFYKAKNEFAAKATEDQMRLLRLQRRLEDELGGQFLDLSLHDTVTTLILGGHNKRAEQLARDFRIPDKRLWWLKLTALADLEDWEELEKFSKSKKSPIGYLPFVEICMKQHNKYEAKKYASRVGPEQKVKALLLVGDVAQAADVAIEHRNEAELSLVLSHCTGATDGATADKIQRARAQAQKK
UniProt Q9Y2L5, sequence (Q9Y2L5 whole entry, looked up): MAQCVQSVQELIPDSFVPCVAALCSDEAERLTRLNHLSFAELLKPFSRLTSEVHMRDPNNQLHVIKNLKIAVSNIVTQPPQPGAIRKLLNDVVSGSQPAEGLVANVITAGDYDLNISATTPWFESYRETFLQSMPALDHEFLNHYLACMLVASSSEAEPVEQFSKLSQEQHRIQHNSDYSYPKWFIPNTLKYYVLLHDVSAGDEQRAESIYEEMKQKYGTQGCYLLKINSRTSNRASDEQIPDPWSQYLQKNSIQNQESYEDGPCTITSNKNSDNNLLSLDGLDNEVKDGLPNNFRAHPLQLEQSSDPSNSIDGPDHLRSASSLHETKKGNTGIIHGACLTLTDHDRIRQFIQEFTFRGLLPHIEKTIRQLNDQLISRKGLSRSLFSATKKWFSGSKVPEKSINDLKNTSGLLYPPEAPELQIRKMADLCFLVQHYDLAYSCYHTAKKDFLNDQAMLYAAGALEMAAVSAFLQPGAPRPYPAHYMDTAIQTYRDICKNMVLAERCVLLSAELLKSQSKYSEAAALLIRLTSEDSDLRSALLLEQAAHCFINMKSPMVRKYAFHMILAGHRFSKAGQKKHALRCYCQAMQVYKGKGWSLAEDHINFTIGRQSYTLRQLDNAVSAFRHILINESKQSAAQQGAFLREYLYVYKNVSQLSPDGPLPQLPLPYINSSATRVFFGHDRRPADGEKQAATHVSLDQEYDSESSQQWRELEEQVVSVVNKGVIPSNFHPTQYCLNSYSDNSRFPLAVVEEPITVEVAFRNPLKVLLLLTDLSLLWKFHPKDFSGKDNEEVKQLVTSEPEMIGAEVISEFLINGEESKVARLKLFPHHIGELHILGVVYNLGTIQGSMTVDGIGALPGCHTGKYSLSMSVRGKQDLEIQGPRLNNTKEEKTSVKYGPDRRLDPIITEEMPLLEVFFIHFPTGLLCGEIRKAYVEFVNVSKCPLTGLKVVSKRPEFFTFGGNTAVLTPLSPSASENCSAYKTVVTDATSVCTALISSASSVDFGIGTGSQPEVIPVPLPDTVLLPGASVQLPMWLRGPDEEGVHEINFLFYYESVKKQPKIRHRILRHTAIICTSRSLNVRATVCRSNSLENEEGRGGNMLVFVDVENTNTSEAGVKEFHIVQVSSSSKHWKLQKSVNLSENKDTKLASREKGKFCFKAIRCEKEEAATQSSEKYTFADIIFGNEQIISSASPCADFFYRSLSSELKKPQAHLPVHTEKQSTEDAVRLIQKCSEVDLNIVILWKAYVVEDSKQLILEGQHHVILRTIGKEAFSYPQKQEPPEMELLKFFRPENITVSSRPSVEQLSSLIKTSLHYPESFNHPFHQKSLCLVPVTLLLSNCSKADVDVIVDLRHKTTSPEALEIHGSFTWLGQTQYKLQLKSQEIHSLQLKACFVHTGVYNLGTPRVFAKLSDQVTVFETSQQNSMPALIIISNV
UniProt Q9H4A3, sequence (Q9H4A3 whole entry, looked up): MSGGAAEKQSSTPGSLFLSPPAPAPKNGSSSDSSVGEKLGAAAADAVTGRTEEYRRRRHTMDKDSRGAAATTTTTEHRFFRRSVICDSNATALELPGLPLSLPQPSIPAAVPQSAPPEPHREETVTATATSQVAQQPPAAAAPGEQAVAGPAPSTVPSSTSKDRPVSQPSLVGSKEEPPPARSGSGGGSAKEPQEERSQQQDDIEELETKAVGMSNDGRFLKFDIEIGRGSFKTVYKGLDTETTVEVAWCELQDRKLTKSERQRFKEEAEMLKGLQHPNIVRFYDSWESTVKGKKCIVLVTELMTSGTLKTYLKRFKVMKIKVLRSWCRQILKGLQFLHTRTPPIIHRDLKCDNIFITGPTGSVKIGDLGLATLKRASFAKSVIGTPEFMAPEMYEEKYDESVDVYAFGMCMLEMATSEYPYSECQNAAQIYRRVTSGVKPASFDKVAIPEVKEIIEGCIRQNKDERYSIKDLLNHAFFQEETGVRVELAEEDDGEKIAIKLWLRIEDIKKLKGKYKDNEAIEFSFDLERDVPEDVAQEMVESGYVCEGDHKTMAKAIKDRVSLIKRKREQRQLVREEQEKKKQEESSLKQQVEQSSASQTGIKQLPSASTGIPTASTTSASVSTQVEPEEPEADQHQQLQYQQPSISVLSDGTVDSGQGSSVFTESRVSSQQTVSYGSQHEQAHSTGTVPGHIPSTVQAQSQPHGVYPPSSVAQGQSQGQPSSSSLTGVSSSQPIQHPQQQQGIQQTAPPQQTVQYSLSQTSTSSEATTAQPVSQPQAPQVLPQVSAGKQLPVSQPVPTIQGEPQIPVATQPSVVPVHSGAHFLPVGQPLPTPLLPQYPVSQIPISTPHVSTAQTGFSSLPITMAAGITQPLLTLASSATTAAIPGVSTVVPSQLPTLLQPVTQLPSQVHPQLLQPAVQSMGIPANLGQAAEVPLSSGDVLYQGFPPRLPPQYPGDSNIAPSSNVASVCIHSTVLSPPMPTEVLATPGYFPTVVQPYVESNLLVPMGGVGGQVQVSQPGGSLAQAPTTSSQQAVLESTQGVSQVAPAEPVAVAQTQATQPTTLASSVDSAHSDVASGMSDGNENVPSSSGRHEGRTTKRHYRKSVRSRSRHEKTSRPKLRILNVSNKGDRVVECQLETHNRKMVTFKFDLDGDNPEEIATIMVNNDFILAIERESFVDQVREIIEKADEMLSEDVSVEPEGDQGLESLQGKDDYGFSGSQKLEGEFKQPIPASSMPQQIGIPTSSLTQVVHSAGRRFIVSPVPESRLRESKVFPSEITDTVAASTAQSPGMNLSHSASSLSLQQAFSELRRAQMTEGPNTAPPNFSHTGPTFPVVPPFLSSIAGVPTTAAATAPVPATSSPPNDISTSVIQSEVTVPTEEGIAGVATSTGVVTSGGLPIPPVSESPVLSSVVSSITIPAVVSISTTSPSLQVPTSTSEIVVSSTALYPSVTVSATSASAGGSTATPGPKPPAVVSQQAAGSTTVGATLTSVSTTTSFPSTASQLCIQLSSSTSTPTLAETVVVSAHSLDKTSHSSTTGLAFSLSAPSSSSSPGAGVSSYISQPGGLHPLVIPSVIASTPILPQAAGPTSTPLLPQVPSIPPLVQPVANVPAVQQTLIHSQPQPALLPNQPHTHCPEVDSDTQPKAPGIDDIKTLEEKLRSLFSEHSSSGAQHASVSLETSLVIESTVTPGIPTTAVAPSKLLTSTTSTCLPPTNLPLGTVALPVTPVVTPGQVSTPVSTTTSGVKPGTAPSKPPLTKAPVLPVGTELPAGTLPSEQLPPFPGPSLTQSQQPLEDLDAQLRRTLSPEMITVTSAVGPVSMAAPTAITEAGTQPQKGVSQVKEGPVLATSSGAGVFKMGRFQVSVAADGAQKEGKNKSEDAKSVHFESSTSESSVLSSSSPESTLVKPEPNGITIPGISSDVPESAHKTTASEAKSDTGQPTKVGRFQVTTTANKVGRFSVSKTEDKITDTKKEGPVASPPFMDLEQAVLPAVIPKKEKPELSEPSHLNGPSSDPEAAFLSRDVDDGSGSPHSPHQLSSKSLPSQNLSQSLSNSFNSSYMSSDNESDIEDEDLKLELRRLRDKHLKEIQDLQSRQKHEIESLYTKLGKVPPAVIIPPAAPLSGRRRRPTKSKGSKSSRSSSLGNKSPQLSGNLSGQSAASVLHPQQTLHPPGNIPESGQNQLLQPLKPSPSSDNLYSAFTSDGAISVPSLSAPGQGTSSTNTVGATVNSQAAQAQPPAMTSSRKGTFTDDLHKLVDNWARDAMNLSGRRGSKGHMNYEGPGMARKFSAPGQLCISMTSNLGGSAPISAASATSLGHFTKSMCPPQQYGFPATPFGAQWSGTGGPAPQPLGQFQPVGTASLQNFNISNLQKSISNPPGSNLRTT
UniProt Q16763, sequence (Q16763 whole entry, looked up): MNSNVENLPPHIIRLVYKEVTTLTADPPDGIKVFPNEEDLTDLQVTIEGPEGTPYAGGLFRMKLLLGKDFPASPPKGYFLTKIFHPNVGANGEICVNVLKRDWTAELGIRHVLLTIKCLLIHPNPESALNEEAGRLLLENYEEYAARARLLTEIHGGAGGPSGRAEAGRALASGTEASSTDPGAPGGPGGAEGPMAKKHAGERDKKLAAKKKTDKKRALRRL
UniProt Q8N4H5, sequence (Q8N4H5 whole entry, looked up): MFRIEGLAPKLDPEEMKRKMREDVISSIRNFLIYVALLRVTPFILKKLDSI

Target	log2 fold change (bafetinib)	log2 fold change [1]	log2 fold change (nilotinib)	log2 fold change [2]	log2 fold change (dasatinib)	log2 fold change [3]	log2 fold change [4]	log2 fold change [5]	log2 fold change (tipifarnib)	log2 fold change (mubritinib)
XPNPEP1 isoform 3 (UniProt Q9NQW7)	-0.047	-0.013	-0.036	0.014	-0.086	-0.028	0.084	0.039	-0.033	0.042
USP9X (UniProt Q93008)	-0.016	0.071	-0.099	-0.056	-0.122	-0.004	-0.052	-0.021	-0.126	0.052
TOE1 (UniProt Q96GM8)	0.301	0.033	0.152	0.178	0.097	0.017	-0.113	-0.072	-0.036	0.111
VPS13B (UniProt Q7Z7G8)	-0.075	-0.012	-0.005	0.049	0.047	-0.004	0.005	0.029	0.037	0.01
TRAPPC8 (UniProt Q9Y2L5)	-0.037	0.044	-0.055	-0.04	-0.133	0.059	0	0.004	-0.013	0.045
VPS8 (UniProt Q8N3P4)	0.073	0.043	-0.162	-0.018	-0.107	0.035	-0.018	-0.083	-0.078	0.043
WNK1 isoform 7 (UniProt Q9H4A3)	-0.038	0.046	-0.029	-0.071	0.102	0.022	0.178	-0.022	-0.022	0.036
USP15 (UniProt Q9Y4E8)	-0.01	0.047	-0.064	-0.082	-0.099	0.005	0.021	0.044	-0.081	0.023
TOMM5 isoform 2 (UniProt Q8N4H5)	-0.141	-0.114	0.079	0.004	-0.004	-0.079	0.062	0.217	0.107	0.038
VPS16 (UniProt Q9H269)	0.041	0.178	-0.038	-0.071	-0.14	-0.022	-0.039	0.04	-0.078	0.083
VPS52 (UniProt Q8N1B4)	-0.005	-0.031	-0.085	-0.086	-0.071	0.091	0.001	-0.016	-0.089	0
UBXN10 (UniProt Q96LJ8)	0.002	-0.266	-0.085	0.141	-0.032	-0.098	-0.075	0.021	0.01	0.067
TPM2 (UniProt P07951)	0.034	0.003	0.126	-0.097	0.072	0.064	-0.019	-0.015	0.086	0.025
USP25 isoform 3 (UniProt Q9UHP3)	-0.043	0.029	-0.021	-0.017	-0.048	0.018	-0.038	0.009	-0.024	0.023
U2AF2 (UniProt P26368)	-0.019	-0.241 (active)	-0.003	-1.66 (active)	0.018	0.049	-0.011	-0.044	0.045	-0.051
WDR4 (UniProt P57081)	0.455 (active)	-0.06	0.009	0.005	-0.013	-0.003	0.068	-0.061	-0.132	0.031
TOM1L1 (UniProt O75674)	-0.025	-0.265 (active)	-0.003	-0.069	-0.04	0.087	0.031	0.032	0.06	0.034
TRAPPC13 isoform 5 (UniProt A5PLN9)	0.11	0.149	-0.019	0	-0.346 (active)	-0.056	0.002	-0.112	-0.011	0.057
UBC (UniProt P0CG48)	0.055	-0.156	0.116	0.013	0.02	-0.025	0.003	0.07	-0.051	0.005
UBE2S (UniProt Q16763)	-0.025	-0.08	-0.008	-0.017	0.001	0.04	-0.002	-0.037	-0.072	0.002
VDAC1 (UniProt P21796)	-0.039	-0.037	0.006	0.025	0.035	-0.005	0.02	0.008	0.017	0.02
WDR46 (UniProt O15213)	0.251	-0.026	-0.055	0.117	0.364	0.096	-0.376	-0.187	0.084	-0.093
UNC119B (UniProt A6NIH7)	0.424	-0.006	0.16	-0.077	0.069	0.173	0.428	-0.089	-0.143	0.14
UCHL5 (UniProt Q9Y5K5)	0.014	0.045	-0.06	-0.071	-0.152	0.007	0.012	0	-0.093	-0.001
VPS35L (UniProt Q7Z3J2)	0.006	-0.008	-0.201	0.101	-0.056	-0.123	-0.152	0.009	-0.002	0.02
TMEM161A (UniProt Q9NX61)	-0.156	0.043	-0.157	0.023	-0.09	-0.021	-0.05	-0.025	-0.165	0.027
WDHD1 (UniProt O75717)	-0.009	0.008	-0.005	-0.12	-0.076	-0.021	0.03	0.022	-0.041	0.067
USP3 (UniProt Q9Y6I4)	0.011	-0.009	-0.125	-0.198	-0.185	-0.026	0.027	-0.023	-0.226	0.045
VPS51 (UniProt Q9UID3)	0.009	0.039	-0.089	-0.037	-0.126	-0.042	-0.075	-0.008	-0.095	0.083
TMEM120A (UniProt Q9BXJ8)	0.454 (active)	-0.054	-0.009	-0.038	0.046	-0.09	0.053	0.057	0.011	0.048
